The source of these data is ChEMBL document CHEMBL4513216, “Probing the Open Global Health Chemical Diversity Library for Multistage-Active Starting Points for Next-Generation Antimalarials” (ACS Infect Dis, 2020).

Screen size: about 69,000 compounds; about 8,600 (12%) showed an effect of 50% or more. Many of the other results were omitted from the sample, so strong results are more common in it than they were.

In this assay the test system is Plasmodium berghei. Briefly: Screen against P. berghei liver stage (PbLuc), transformed with Luciferase, at 10uM. The class given is functional, HepG2. The settings on record: tested at 10 uM.
As for `O=C(NS(=O)(=O)c1cccnc1)C1CC(c2ccccc2)=NO1` (configuration not stated), the INHIBITION turned out to be 28.7%.
Next, `Cc1ccc(CN2C[C@H]3C[C@H](C(=O)NCC4CC4)N(C)[C@H]3C2)o1`: 18.6%; `CN(C)c1cc(C2CCCN2Cc2ccccc2OCC(=O)O)ccn1` (configuration not stated): 24.4%.
Under `CC(=O)c1cccc(NC(=O)NCCOCC2CC2)c1` stands -35.9%.
In the case of `COC[C@@]12CC[C@@H](N3CCOCC3)C[C@H]1CCN(c1ncccn1)C2`, the INHIBITION is given as 53.5%.
Regarding `CN(C)c1ncc2c(n1)N(C)CCN(CC1CC1)C2=O`, the INHIBITION came to 21.9%.
With `CC(C)N(C)Cc1cncc2c1CCN(CC1CC1)C2`, the INHIBITION came out at 44.8%.
Under `OC(CNc1nc(C2CCCC2)nc2c1CCNCC2)C(F)(F)F` (configuration not stated) stands 52.1%.
Under `N#Cc1cccnc1OC1CCN(C(=O)NCc2ccccc2)CC1` stands 52.6%; under `COc1ccccc1CNc1c(O)c(=O)c1=O`, 21.7%.
Consider `Cc1ccc(C)c(NC(=O)c2coc(C)n2)c1`, for which the INHIBITION is 62.3%.
Under `CCn1nc2c(cc1=O)CN(Cc1nc(-c3cccnc3)no1)CC2` stands -56.575%.
Under `CS(=O)(=O)NCc1cc2n(n1)CCCN(Cc1nc3ccccc3[nH]1)C2` stands 20.1%.
Next, `O=C(CNc1ccccc1S(=O)(=O)C(F)F)NCc1ccco1`: 33.2%; `CCc1nnc2n1CCN(C(C(=O)NC1CC1)c1ccc(F)cc1)C2` (configuration not stated): 2.61%.
With `CN(C)C[C@@H]1C[C@@H]2CN(C(=O)c3ccoc3)CC[C@@H]2N1CC1CC1`, the INHIBITION stood at 25.7%.
Next, `CCS(=O)(=O)N1CCc2c(cccc2NCc2nc(C)c(C)o2)C1`: 52.6%.
Under `OCC(O)CSCc1ccc(F)cc1Cl` (configuration not stated) stands -15.6%.
Under `CC(C)(C)c1cnc(CN2CCCS(=O)(=O)CC2)o1` stands -7.94%.
Turning to `CNc1snc(C)c1C(=O)NC(C)CC(=O)c1cccs1` (configuration not stated), the INHIBITION amounted to 44.6%.
Under `CN1CCN(C(=O)c2n[nH]c3c2CN(Cc2nccs2)CC3)CC1` stands -105%; under `COc1ccc(Br)cc1S(=O)(=O)N(C)Cc1ccc(N(C)C)cc1`, 5.76%.
Under `COc1ccc(Cl)cc1C(=O)N1CCOC2(CNCCOC2)C1` (configuration not stated) stands 16.8%; under `Cc1ccc(Cl)cc1-n1nnnc1C1(N2CCCC2)CCCCC1`, 63.9%.
Under `Cc1ccc(C(=O)NCc2cccnc2N(C)C)s1` stands -85%.
For `O=C(Nc1ccc(F)cc1)N1CCN(Cc2noc(C3CC3)n2)CC1`, the INHIBITION is -3.2%.
With `CNc1cc(-c2cc(OC)c(OC)c(OC)c2)ncn1`, the INHIBITION is given as 27.8%.
Next, `CCOc1cc(C(=O)N2CCN(C)CC2)cc2occc12`: 44.1%; `Cc1nc(CN2CCCC(NCc3csc(C(C)(C)C)n3)C2)no1` (configuration not stated): 22.3%.
Next, `CCn1cnnc1C1CCN(C(=O)c2cc3c(s2)CCCC3)CC1`: 13.3%.
Under `O=C(c1csc2nc(-c3ccc(Cl)cc3)cn12)N1CCCC(CO)C1` (configuration not stated) stands -16.6%; under `Cc1ccsc1CN1CC[C@H]2O[C@H](C(=O)N3CCCO3)CC[C@H]21`, -18.4%; under `Cc1oncc1C(=O)N1CC[C@H]2[C@@H]1CCC(=O)N2CC1CCOCC1`, 56.4%.
In the case of `Cc1cc(CN2CCC3(CC2)COC(COc2ccccn2)C3)no1` (configuration not stated), the INHIBITION is reported as -19.8%.
In the case of `CCCC(=O)N1CCC(C(=O)NCCNc2ncccn2)CC1`, the INHIBITION was 21.6%.
Next, `Cn1cc(S(=O)(=O)Nc2c(F)cccc2N2CCCC2)cn1`: -11.9%; `Cc1ccc(=O)n(CC2(O)CCN(Cc3ccoc3)CC2)n1`: -59.9%.
Under `CC(C)n1c2ccccc2c2c1cc(C(=O)N(C)C)n2C` stands 82%.
Next, `Cn1ccnc1C(=O)N[C@@H]1CN(Cc2ccc(F)cc2)[C@@H]2CCCO[C@@H]21`: 49.4%; `O=S(=O)(CCNC1CCc2ncnn2C1)c1ccccc1` (configuration not stated): 20.6%; `COc1ccc(C)cc1NS(=O)(=O)c1ccc(CCNC(C)=O)s1`: -1.04%.
For the molecule `Cc1cnn(CC2CN(C=C3NN=C(c4occc4C)O3)CCO2)c1` (configuration not stated), the INHIBITION turned out to be 13.3%.
Under `CN(CC(=O)Nc1cc(C(C)(C)C)n[nH]1)S(C)(=O)=O` stands 3.63%; under `COc1cc(C)c(C(C)NC(=O)NCCCn2cncn2)cc1OC` (configuration not stated), -19.4%; under `CCN(CC)C(=O)CSc1nc2nc(C)ccc2o1`, -4.76%.
Under `Cc1ccc(S(=O)(=O)N2CCN(CCC(N)=O)CC2)s1` stands 38.8%.
Next, `COc1ccccc1N1CCN(C(=O)Cn2nccc2C)CC1(C)C`: -56.6%.
In the case of `C1CC(CN2C[C@@H]3C[C@@H](c4nnc(C5CC5)o4)O[C@@H]3C2)CCO1`, the INHIBITION was 3.58%.
Under `COc1ccc(CN(C)[C@@H]2CN(C(=O)c3cncs3)C[C@H]2O)cc1` stands 56.8%; under `NC(=O)c1ccc(C2CCCN2C(=O)Cn2nc3ccccc3n2)s1` (configuration not stated), 19.4%.
Under `O=S(=O)(NCC1(c2cccs2)CCCC1)c1cccnc1` stands -43.5%; under `Cc1nc(CN(C)c2nccc(N(C)C)n2)cs1`, 51.5%.
